Counter-ions that a name gives are not always drawn.
system: Saccharomyces cerevisiae BY4741 SeMeCo community; assay: z-score of subpopulation abundance vs DMSO median, subpopulation auxotrophic for HUM; higher = larger share of this subpopulation than in DMSO controls; details: 10 µM; 24 h; SM minimal medium; subpopulation (auxotrophy): HUM
Method: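 Fluorescent four-plasmid SeMeCo (self-establishing metabolically cooperating S. cerevisiae BY4741 community; plasmids pH-mRuby2, pL-mWasabi, pU-eCFP, pM-TagRFP657) was grown 24 h in minimal SM medium with each Selleck FDA-approved drug at 10 µM in 384-well plates. Cells were fixed and imaged by high-content confocal microscopy. For each auxotrophic subpopulation (and the prototroph), a z-score gives the deviation from the DMSO vehicle-control population median.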

Row | Compound | z-score of subpopulation abundance
1 | CN1[C@@H]2C[C@@H](OC(=O)[C@H](CO)c3ccccc3)C[C@H]1[C@@H]1O[C@@H]12 [Scopolamine HBr] | -0.97
2 | C[N+](C)(C)CCCCCCCCCC[N+](C)(C)C [Decamethonium Bromide] | 0.18
3 | CN1C(=O)COc2c(C(=O)NC3CN4CCC3CC4)cc(Cl)cc21 (stereo not given) [Azasetron HCl] | 0.35
4 | N[C@@H]1C[C@H]1c1ccccc1 [Tranylcypromine (2-PCPA) HCl] | -0.57
5 | Oc1cccc2cccnc12 [8-Hydroxyquinoline] | -0.54
6 | CN(C)[C@@H]1C(=O)C(C(N)=O)=C(O)[C@@]2(O)C(=O)C3=C(O)c4c(O)cccc4[C@@](C)(O)[C@H]3[C@H](O)[C@@H]12 [Oxytetracycline Dihydrate] | -0.79
7 | C=C(C)[C@H]1Cc2c(ccc3c2O[C@@H]2COc4cc(OC)c(OC)cc4[C@@H]2C3=O)O1 [Rotenone (Barbasco)] | 0.94
8 | COc1ccc2c3c([nH]c2c1)C(C)=NCC3 [Harmaline] | -6.26
9 | C[N+]12CCC(CC1)C(OC(=O)C(O)(c1ccccc1)c1ccccc1)C2 (stereo not given) [Clidinium Bromide] | -0.01
10 | O=c1cccc2n1C[C@@H]1CNC[C@H]2C1 [Cytisine] | -0.61
11 | CC[C@H]1CN2CC[C@]3(C(=O)Nc4ccccc43)[C@@H]2C[C@@H]1/C(=C\OC)C(=O)OC [Rhynchophylline] | 0.73
12 | Cc1cc(O)ccc1Cl [Chlorocresol] | -0.26
13 | C[CH2][Hg][S]c1ccccc1C(=O)[O-].[Na+] [Thimerosal] | 14.9
14 | COc1cc2c(cc1OC)C1CC(=O)C(CC(C)C)CN1CC2 (stereo not given) [Tetrabenazine (Xenazine)] | -0.9
15 | CN(C)C(=O)Oc1cccc([N+](C)(C)C)c1 [Neostigmine Bromide] | -0.37
16 | COc1ccc(C=O)cc1 [p-Anisaldehyde] | -0.95
17 | C[C@H]1O[C@H](O[C@H]2[C@H](O)[C@@H](O)[C@@H](O)[C@H](O)[C@@H]2O)[C@@H](N)C[C@@H]1NC(=N)C(=O)O [Kasugamycin hydrochloride] | -0.14
18 | CCC1=C[C@H]2CN3CCc4c([nH]c5ccccc45)[C@](C(=O)OC)(C2)[C@H]13 [Catharanthine] | 0.29
19 | C=C[C@H]1CN2CC[C@H]1C[C@H]2[C@H](O)c1ccnc2ccccc12 [Cinchonidine] | 0.48
20 | NCC(O)c1ccc(O)cc1 (racemic) [(+,-)-Octopamine HCl] | -0.21

Row | Compound | z-score of subpopulation abundance
21 | O=C(O[C@H]1C[N+]2(CCCOc3ccccc3)CCC1CC2)C(O)(c1cccs1)c1cccs1 [Aclidinium Bromide] | 0.22
22 | Nc1ccncc1 [4-Aminopyridine] | -0.37
23 | NCCc1c[nH]c2ccc(O)cc12 [Serotonin HCl] | 0.18
24 | O=C(O[C@H]1C[C@H]2CC[C@@H](C1)[N+]21CCCC1)C(O)(c1ccccc1)c1ccccc1 [Trospium chloride] | -0.32
25 | C#C[C@]1(O)C=C[C@H]2[C@@H]3CCC4=CC(=O)CC[C@@H]4[C@H]3CC[C@@]21CC [Gestodene] | -0.17
26 | CC1(C)SC2C(N)C(=O)N2C1C(=O)O (stereo not given) [6-Aminopenicillanic acid] | 0.65
27 | CN1c2ccccc2C(NCCCCCCC(=O)O)c2ccc(Cl)cc2S1(=O)=O (stereo not given) [Tianeptine sodium] | -0.16
28 | CCN(C)C(=O)Oc1cccc([C@H](C)N(C)C)c1 [Rivastigmine Tartrate] | -0.85
29 | CN1[C@@H]2CC[C@H]1C[C@@H](OC(=O)C(CO)c1ccccc1)C2 (stereo not given in full) [Atropine sulfate monohydrate] | -0.27
30 | C[C@@H]1CC[C@H]2[C@@H](C)C(=O)O[C@@H]3O[C@@]4(C)CC[C@@H]1[C@]32OO4 [Artemisinin] | -0.49
31 | NC(=O)CN1CCCC1=O [Piracetam] | 1.72
32 | COc1ccc2c(c1)[C@]13CCCC[C@@H]1[C@H](C2)N(C)CC3 [Dextromethorphan hydrobromide hydrate] | 0.2
33 | Oc1cc(Cl)ccc1Oc1ccc(Cl)cc1Cl [Triclosan] | -1.9
34 | C=CC[C@]1(O)CC[C@H]2[C@@H]3CCC4=CC(=O)CCC4=C3C=C[C@@]21C [Altrenogest] | -0.44
35 | CC[N+](C)(CC)CCOC(=O)C(O)(c1ccccc1)c1ccccc1 [Methylbenactyzine Bromide] | -0.8
36 | CN[C@@H]1[C@@H](O)[C@@H](O[C@@H]2[C@@H](O)[C@H](O[C@H]3O[C@H](CN)CC[C@H]3N)[C@@H](N)C[C@H]2N)OC[C@]1(C)O.CN[C@@H]1[C@@H](O)[C@@H](O[C@@H]2[C@@H](O)[C@H](O[C@H]3O[C@H]([C@@H](C)N)CC[C@H]3N)[C@@H](N)C[C@H]2N)OC[C@]1(C)O.CN[C@@H]1[C@@H](O)[C@@H](O[C@@H]2[C@@H](O)[C@H](O[C@H]3O[C@H]([C@@H](C)NC)CC[C@H]3N)[C@@H](N)C[C@H]2N)OC[C@]1(C)O [Gentamicin Sulfate] | -0.69
37 | C=CCN1C[C@H](C(=O)N(CCCN(C)C)C(=O)NCC)C[C@@H]2c3cccc4[nH]cc(c34)C[C@H]21 [Cabergoline] | -0.37
38 | CN(C)C(=O)Oc1ccc[n+](C)c1 [Pyridostigmine Bromide] | 0.11
39 | CC[C@H]1[C@@H]2C[C@H]3[C@@H]4N(C)c5ccccc5[C@]45C[C@@H]([C@@H]2[C@H]5O)N3[C@@H]1O [Ajmaline] | -0.48
40 | CC(C)N(CCC(C(N)=O)(c1ccccc1)c1ccccn1)C(C)C (stereo not given) [Disopyramide] | -0.19

— the supplement of paper PMC8975748
